Measurements from PubChem BioAssay.
Active and inactive are the calls of the source.

Key:
[1] = optical density shifts of acrAB sulA E. coli – strain DRC41, OD650, 48 h, E. coli filamentation inducer project, primary screen (AID 1152); conditions: higher = more signal, called active from +8 up or from −8 down;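 also: E. coli MC1000 strain DRC41 lacking acrAB efflux pump and sulA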
[2] = probe aLefty1 binding on compound microarray – biochemical, small-molecule microarray, 635/667 nm fluorescence, primary screen (AID 1153); conditions: higher = more signal;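 also: score merges spot fluorescence with signal-to-noise ratio from the scanned slide images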
[3] = plasmodial surface anion channel blockers, osmotic lysis – cell-based, P. falciparum Indochina, OD700, 1 h, primary screen (AID 1154); conditions: P. falciparum Indochina infected RBC osmotic lysis, higher = more signal, called active from +8 up or from −8 down
[4] = plasmodial surface anion channel blockers, osmotic lysis – cell-based, P. falciparum Indochina, OD700, 2 h, primary screen (AID 1155);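 also: lysis reports solute entry through the parasite surface anion channel PSAC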; conditions: P. falciparum Indochina infected erythrocytes, higher = more signal, called active from +8 up or from −8 down
[5] = changes in parasitized red cell lysis, either direction – P. falciparum Indochina, OD700, 3 h, PSAC antagonist project, primary screen (AID 1156); conditions: P. falciparum-infected erythrocytes, osmotic lysis, higher = more signal, called active from +8 up or from −8 down
[6] = plasmodial surface anion channel blockers, osmotic lysis – cell-based, P. falciparum Indochina, OD700, 18 h, primary screen (AID 1157); conditions: P. falciparum Indochina infected erythrocytes, osmotic lysis OD700, 18 h; higher = more signal, called active from +8 up or from −8 down
[7] = S6 kinase pathway phospho-S6 level changes – cell-based, A549, cytoblot, luminescence, serum-stimulated, primary screen (AID 1158); conditions: 5 h, higher = more signal;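 also: serum-stimulated A549 lung adenocarcinoma cells; signal is phosphorylated S6 detected by cytoblot immunostaining with HRP secondary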
[8] = target: NADPH oxidase 2 (Homo sapiens) (UniProt P04839); test: compounds shifting NOX2 Amplex Red fluorescence – cell-based, HEK293-NOX2, PMA-stimulated, NOX inhibitor project, primary screen (AID 1159); conditions: 45 min, higher = more signal, called active from +8 up or from −8 down; also: test concentration not given here
NADPH oxidase 2 (Homo sapiens), sequence (P04839 whole entry, looked up): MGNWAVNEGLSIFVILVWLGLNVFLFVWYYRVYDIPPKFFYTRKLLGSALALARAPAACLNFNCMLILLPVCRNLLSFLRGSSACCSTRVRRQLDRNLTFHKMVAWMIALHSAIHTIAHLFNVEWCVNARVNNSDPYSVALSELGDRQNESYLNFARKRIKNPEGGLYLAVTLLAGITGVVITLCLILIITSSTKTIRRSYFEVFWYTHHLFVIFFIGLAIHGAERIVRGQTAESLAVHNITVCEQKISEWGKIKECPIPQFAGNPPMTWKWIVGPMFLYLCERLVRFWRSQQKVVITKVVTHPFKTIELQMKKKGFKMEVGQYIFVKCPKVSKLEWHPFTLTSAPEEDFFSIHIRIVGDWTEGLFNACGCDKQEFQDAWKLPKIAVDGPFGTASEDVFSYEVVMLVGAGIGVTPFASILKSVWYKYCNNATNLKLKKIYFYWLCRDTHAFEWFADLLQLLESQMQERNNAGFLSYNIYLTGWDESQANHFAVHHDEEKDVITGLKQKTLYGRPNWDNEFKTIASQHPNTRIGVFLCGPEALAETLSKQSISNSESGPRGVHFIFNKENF

[9] = target: NADPH oxidase 4 (Homo sapiens) (UniProt Q9NPH5); test: compounds shifting NOX4 Amplex Red fluorescence – cell-based, HEK293-NOX4, tetracycline-induced, NOX inhibitor project, primary screen (AID 1160); conditions: HEK293-NOX4, Amplex Red H2O2 fluorescence, 45 min; higher = more signal, called active from +8 up or from −8 down
NADPH oxidase 4 (Homo sapiens), sequence (Q9NPH5 whole entry, looked up): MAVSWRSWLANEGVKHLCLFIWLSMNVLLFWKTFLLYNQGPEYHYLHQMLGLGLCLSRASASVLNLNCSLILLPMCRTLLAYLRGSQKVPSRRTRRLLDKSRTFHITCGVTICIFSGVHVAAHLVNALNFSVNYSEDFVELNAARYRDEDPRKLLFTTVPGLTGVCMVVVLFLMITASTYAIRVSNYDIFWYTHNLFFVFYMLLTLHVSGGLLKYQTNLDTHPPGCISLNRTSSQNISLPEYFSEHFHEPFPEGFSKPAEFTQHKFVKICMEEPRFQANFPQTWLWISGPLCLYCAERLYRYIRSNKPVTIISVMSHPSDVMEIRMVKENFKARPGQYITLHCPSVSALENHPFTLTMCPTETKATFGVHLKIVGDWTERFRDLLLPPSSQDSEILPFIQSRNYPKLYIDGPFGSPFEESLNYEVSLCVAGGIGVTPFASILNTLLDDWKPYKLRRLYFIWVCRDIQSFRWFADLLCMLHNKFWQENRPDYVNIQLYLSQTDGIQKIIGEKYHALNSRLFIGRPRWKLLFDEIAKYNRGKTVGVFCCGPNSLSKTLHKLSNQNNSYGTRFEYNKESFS

[10] = target: NADPH oxidase 5 (Homo sapiens) (UniProt Q96PH1); test: compounds shifting NOX5 Amplex Red fluorescence – cell-based, HEK293-NOX5, NOX inhibitor project, primary screen (AID 1161); conditions: HEK293-NOX5, ionomycin, 45 min, higher = more signal
NADPH oxidase 5 (Homo sapiens), sequence (Q96PH1 whole entry, looked up): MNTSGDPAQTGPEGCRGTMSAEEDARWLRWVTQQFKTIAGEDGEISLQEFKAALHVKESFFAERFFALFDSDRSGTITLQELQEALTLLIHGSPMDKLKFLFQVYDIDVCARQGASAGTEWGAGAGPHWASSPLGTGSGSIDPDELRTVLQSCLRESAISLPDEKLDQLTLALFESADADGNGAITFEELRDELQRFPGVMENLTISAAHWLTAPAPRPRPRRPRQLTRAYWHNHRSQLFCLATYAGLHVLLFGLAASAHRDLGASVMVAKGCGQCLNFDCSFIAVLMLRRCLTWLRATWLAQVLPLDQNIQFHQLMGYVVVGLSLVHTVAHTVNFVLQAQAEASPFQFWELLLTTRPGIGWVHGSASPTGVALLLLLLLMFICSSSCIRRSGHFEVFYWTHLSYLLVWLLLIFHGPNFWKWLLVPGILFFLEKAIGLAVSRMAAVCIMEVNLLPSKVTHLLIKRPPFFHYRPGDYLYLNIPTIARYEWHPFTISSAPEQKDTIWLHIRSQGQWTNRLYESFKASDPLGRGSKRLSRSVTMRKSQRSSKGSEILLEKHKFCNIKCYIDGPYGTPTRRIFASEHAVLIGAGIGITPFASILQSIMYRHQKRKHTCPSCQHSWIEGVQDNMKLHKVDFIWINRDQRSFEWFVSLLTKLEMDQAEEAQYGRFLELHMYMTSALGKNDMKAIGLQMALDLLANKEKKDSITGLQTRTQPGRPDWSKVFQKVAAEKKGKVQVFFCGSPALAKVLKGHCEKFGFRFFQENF

SMILES | z-score [1] | composite z-score [2] | z-score [3] | z-score [4] | z-score [5] | z-score [6] | z-score [7] | z-score [8] | z-score [9] | z-score [10]
C=C(C(=O)CC[C@@H](OC(C)=O)c1ccc(OCCO)cc1)C(C)C | 0.0045 (inactive) | -0.142 | 3.04 (inactive) | 0.584 (inactive) | 0.652 (inactive) | 0.332 (inactive) | -0.579 | -1.37 (inactive) | -1.21 (inactive) | -1.77
COc1cc2c(cc1O)C(c1ccc(CN3CCCC3)cc1)N(Cc1sc3ccccc3c1Cl)CC2 (stereo not given) | 0.13 (inactive) | -0.113 | 12.5 (active) | 2.66 (inactive) | 0.913 (inactive) | 1.7 (inactive) | 0.0223 | -3.44 (inactive) | -3.41 (inactive) | -4
O=C(NCCN1CCOCC1)[C@@H]1c2ccccc2C(=O)N(Cc2cc(F)cc(C(F)(F)F)c2)[C@H]1c1ccc(CO)cc1 | -0.61 (inactive) | -0.0492 | 3.37 (inactive) | 0.298 (inactive) | 0.884 (inactive) | 0.0839 (inactive) | -0.287 | 1.44 (inactive) | 1.12 (inactive) | 2
CC(C)C(=C=CC[C@H](O)c1ccccc1OCCO)CCO | -0.42 (inactive) | -0.0576 | 2.08 (inactive) | -0.0743 (inactive) | -0.163 (inactive) | 0.013 (inactive) | -0.2 | -0.353 (inactive) | 0.323 (inactive) | -0.738
CC1CC/C=C\[C@H]2OC34C=CCN(c5ccc6ccccc6c5)C(=O)[C@H]3N(CCCCCO)C(=O)[C@@H]4C2C(=O)O1 (stereo not given in full) | -0.557 (inactive) | -0.427 | 0.157 (inactive) | 0.222 (inactive) | -0.0324 (inactive) | 0.0382 (inactive) | 0.455 | 0.718 (inactive) | -0.265 (inactive) | 1.7
COCCOC(=O)N1C(=O)[C@@]2(c3cc(C#CCC(C(=O)OC)C(=O)OC)ccc31)[C@H](c1ccccc1OCCO)N1[C@H](c3ccccc3)[C@H](c3ccccc3)OC(=O)[C@H]1[C@@H]2C(=O)Nc1nc2ccccc2s1 | 4.44 (inactive) | 0.437 | 11.7 (active) | 1.48 (inactive) | 0.444 (inactive) | -0.734 (inactive) | 3.72 | 1.18 (inactive) | 1.19 (inactive) | -0.494
O=c1cccc(-c2ccccc2)o1 | -0.766 (inactive) | -0.0099 | 3.18 (inactive) | 0.578 (inactive) | -0.891 (inactive) | 0.611 (inactive) | -0.548 | 0.227 (inactive) | -1.81 (inactive) | -0.322
CN1C(=O)C2C=CC(C(O)C=Cc3ccc([N+](=O)[O-])cc3)N(N3CCCCC3)C2C1=O (stereo not given) | -1.54 (inactive) | 1.11 | 2.72 (inactive) | 0.962 (inactive) | 0.714 (inactive) | 1.02 (inactive) | -0.9 | -0.542 (inactive) | -0.397 (inactive) | -1.25
CN1C(=O)C2C(C1=O)C1C=C(c3ccc(CO)cc3)C2C(C2CC2)N1Cc1cc2c(cc1Br)OCO2 (stereo not given) | -0.515 (inactive) | 0.464 | 19.5 (active) | 3.1 (inactive) | 1.2 (inactive) | -0.898 (inactive) | 1.05 | -1.18 (inactive) | -1.04 (inactive) | -0.488
COc1ccc(C#Cc2ccc3c(c2)[C@]2(C(=O)N3)[C@H](C(=O)N3CCc4cc(OC)c(OC)cc4C3)[C@H]3C(=O)O[C@H](c4ccccc4)[C@H](c4ccccc4)N3[C@@H]2c2ccc(OCCO)cc2)cc1 | 1.82 (inactive) | 0.423 | 5.73 (inactive) | 2.37 (inactive) | 0.279 (inactive) | 1.42 (inactive) | 0.0867 | 0.0908 (inactive) | 0.246 (inactive) | 0.115
C=C(CCCC)/C(=C/C[C@@H](OC(=O)c1ccncc1)c1ccc(CO)o1)c1cc(C(=O)OC)ccc1OC | 0.722 (inactive) | 0.0263 | 8.99 (active) | 1.07 (inactive) | 2.84 (inactive) | 0.454 (inactive) | 0.739 | -0.268 (inactive) | -1.08 (inactive) | -1.52
O=C1C2C=CC(C(O)CCc3ccccc3)N(Nc3ccccc3)C2C(=O)N1c1ccccc1 (stereo not given) | -1.7 (inactive) | 0.767 | 1.9 (inactive) | 1.32 (inactive) | 0.624 (inactive) | 1.42 (inactive) | -1.06 | -1.26 (inactive) | -5.33 (inactive) | -1.45
CCOC(=O)N1C(c2ccc(OCCCO)cc2)=NC(C(=O)OC)N1C(=O)OCC (stereo not given) | 1.28 (inactive) | 0.371 | 20.5 (active) | 2.44 (inactive) | 0.873 (inactive) | -1.07 (inactive) | 1.02 | -1.43 (inactive) | 0.403 (inactive) | 0.203
C/C=C/[C@H](CCn1cc([C@H](O)c2ccccc2)nn1)[Si](C)(C)c1ccc(OC)cc1 | -0.356 (inactive) | 0.0038 | 5.6 (inactive) | 0.755 (inactive) | 0.39 (inactive) | 0.13 (inactive) | 0.293 | 0.576 (inactive) | -0.0887 (inactive) | -2.11
C=CCCN(CC#C[C@H]1Oc2ccccc2S(=O)(=O)N2CCC[C@@H]12)S(=O)(=O)c1ccc(C)cc1 | -1.88 (inactive) | 0.0443 | 3.75 (inactive) | 0.451 (inactive) | 0.123 (inactive) | 0.182 (inactive) | -0.23 | 0.744 (inactive) | -1.54 (inactive) | -0.909
O=C1O[C@@H](c2ccccc2)[C@@H](c2ccccc2)N2[C@@H](c3ccc(O)cc3)[C@]3(C(=O)Nc4ccccc43)[C@@H](C(=O)NC[C@H](O)c3ccccc3)[C@H]12 | 2.14 (inactive) | -0.151 | 1.36 (inactive) | -1.01 (inactive) | -1.22 (inactive) | -1.89 (inactive) | 1.09 | 0.0877 (inactive) | -0.423 (inactive) | 1.42
O=C(NCC(O)CO)[C@@]1(Cc2ccccc2)N=C(c2ccc(OCCCO)cc2)O[C@H]1c1ccccc1 (stereo not given in full) | 0.931 (inactive) | 0.828 | 19.8 (active) | 3.69 (inactive) | 1.88 (inactive) | 1.28 (inactive) | -0.142 | -0.513 (inactive) | 1.63 (inactive) | 1.16
COC(=O)[C@@]1(Cc2ccc(OC)cc2)[C@H]2c3cc(C(=O)N4CCCC4)n(C[C@H](O)CO)c3C[C@H]2CN1C(=O)c1ccccc1 | -0.599 (inactive) | 0.132 | 1.24 (inactive) | -0.478 (inactive) | 0.425 (inactive) | 0.201 (inactive) | 0.245 | 0.4 (inactive) | 0.18 (inactive) | -3.78
CCCNC(=O)[C@@]1(C)c2ccccc2C(=O)N(Cc2cc(F)cc(C(F)(F)F)c2)[C@H]1c1ccc(CO)cc1 | 0.119 (inactive) | -0.252 | 7.04 (inactive) | 0.576 (inactive) | 1.03 (inactive) | 0.644 (inactive) | 0.324 | -1.29 (inactive) | -1.51 (inactive) | -2.07
C=CCOC(=O)[C@@H]1[C@H]2C(=O)O[C@H](c3ccccc3)[C@H](c3ccccc3)N2[C@H](c2ccc(OCCOC(=O)[C@H]3C[C@H]4C(=O)N[C@@H](Cc5ccccc5)C(=O)N4[C@H]3c3ccc(O)cc3)cc2)[C@@]12C(=O)Nc1ccc(I)cc12 | -1.78 (inactive) | -0.539 | 6.54 (inactive) | 5.05 (inactive) | -2.73 (inactive) | 2.58 (inactive) | -1.77 | 3.07 (inactive) | 0.471 (inactive) | 3.69
C=C[C@H](C)[C@H](OC(=O)Nc1ccc(OC)cc1)c1ccc(O)c2ccccc12 | -0.222 (inactive) | 0.0313 | 1.71 (inactive) | 0.435 (inactive) | -0.554 (inactive) | -0.187 (inactive) | 0.486 | -5.39 (inactive) | -1.77 (inactive) | -0.256
COC(=O)[C@@]1(Cc2ccc(F)cc2)[C@H]2c3cc(C(=O)N4CCCC4)n(Cc4ccc(Cl)c(C(F)(F)F)c4)c3C[C@H]2CN1C(=O)c1ccccc1 | -1.31 (inactive) | 1.99 | 3.16 (inactive) | 0.895 (inactive) | 0.923 (inactive) | 1.21 (inactive) | -0.256 | 0.71 (inactive) | 0.705 (inactive) | 1.31
